The results in this text go back to PubChem BioAssay (NCATS).

The structures appear in SMILES notation. Several values for one entry are separate records, joined by “and”; a condition that tells them apart may be missing. Equal values may be shown once. Results filed as inconclusive are left out. A call without a number means that no potency is given here. Activity calls are given as the source filed them. Calls follow the shape of the full dose curve.

Test [1] can be described thus: Cytotoxicity counterscreen for inhibitors of SARS-CoV-2 cell entry (AID 1645845). Also: nearly all actives have a fitted effect of over 50% in size. In outline:
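Expi293F/hACE2 cells seeded overnight; cpd pin-transferred in DMSO, 1 h preincubation, + media, 48 h 37 C 5% CO2; ATPLite 1step luminescence; normalized to cells and no cells.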
On the technique in general: The purpose of a counterscreen is to sort out artefacts and off-target activity.

A short description of test [2]: Primary qHTS to identify inhibitors of SARS-CoV-2 cell entry (AID 1645846). Also: nearly all actives have a fitted effect of over 45% in size. The note with it: activity change, negative = inhibition: at 57.1 µM (top of the series) unless noted. In short, it runs like this:
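Luminescence readout (Bright-Glo luciferase) 48 h after pseudoparticle addition. HEK293-ACE2 cells, 1500/well; compound pre-incubation 1 h; Normalized to spike PP and bald PP.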

On to `CN1[C@@H]2CC(OC(=O)[C@H](CO)c3ccccc3)C[C@H]1[C@@H]1O[C@@H]12` (stereo partly drawn), for which the Potency entry in test [1] and in test [2] was “inactive” each time.

As for `COc1cnc(NS(=O)(=O)c2ccc(N)cc2)nc1`, the Potency result in test [1] and in test [2] was “inactive” each time.

Take `O=C(O)[C@@H](O)[C@H](O)[C@H](O)[C@@H](O)C(=O)O`: the Potency entry in test [1] was “inactive”. For the same compound, the activity change, negative = inhibition in test [2] is -0.518%.

`CC(=O)OCC(COC(C)=O)OC(C)=O`: the Potency result in test [1] was “inactive”. For the same compound, the activity change, negative = inhibition in test [2] stood at 0.643%.

With `CC(=O)OCC[N+](C)(C)C`, in test [1], the Potency result is “inactive”. For the same compound, the activity change, negative = inhibition in test [2] is 3.83%.

`CC[N+](CC)(CC)CCOc1cccc(OCC[N+](CC)(CC)CC)c1OCC[N+](CC)(CC)CC`: the Potency entry in test [1] and in test [2] was “inactive” throughout.

`O=C1c2c(O)cccc2Cc2cccc(O)c21`: the Potency result in test [1] and in test [2] was “inactive” each time.

For the compound `NCCNCCNCCN`, the Potency result in test [1] was “inactive”. For the same compound, the activity change, negative = inhibition in test [2] turned out to be 2.68%.

For the compound `CCN1C(=O)NC(c2ccccc2)C1=O` (stereo not drawn), the Potency entry in test [1] is “inactive”. Moreover, the activity change, negative = inhibition in test [2] is -1.94%.

Take `COc1ccccc1OCC(O)CO` (stereo not drawn): in test [1], the Potency entry was “inactive”. For the same compound, the activity change, negative = inhibition in test [2] was -15.9%.

With `O=C1CC[C@H](C(=O)N2CCCCC2)N1`, the Potency entry in test [1] was “inactive”. In test [2], the activity change, negative = inhibition was 2.86%.

On to `O=C(O)CCCCC(=O)O`, for which the Potency result in test [1] and in test [2] was “inactive” in each case.

As for `NCc1ccc(S(N)(=O)=O)cc1`, the Potency result in test [1] and in test [2] was “inactive” throughout.

`CC(=O)Nc1ccc(C(=O)O)cc1`: the Potency entry in test [1] and in test [2] was “inactive” in each case.

With `c1ccc2sc(SSc3nc4ccccc4s3)nc2c1`, the Potency result in test [1] and in test [2] was “inactive” throughout.

Take `C[C@](O)(CS(=O)(=O)c1ccc(F)cc1)C(=O)Nc1ccc(C#N)c(C(F)(F)F)c1`: the Potency result in test [1] is “inactive”. For the same compound, in test [2], the activity change, negative = inhibition is -4.4%.

`Cc1ccc(C(C)C)cc2c(C)ccc1-2`: the Potency result in test [1] and in test [2] was “inactive” each time.

For `NS(=O)(=O)c1ccc(Cl)c(S(N)(=O)=O)c1`, the Potency result in test [1] and in test [2] was “inactive” throughout.

In the case of `CC(C)C(=O)c1c(C(C)C)nn2ccccc12`, the Potency result in test [1] and in test [2] was “inactive” throughout.

Regarding `c1ccc2c(CC3=NCCN3)cccc2c1`, the Potency entry in test [1] was “inactive”. Also, in test [2], the activity change, negative = inhibition stood at 0.334%.

In the case of `O=C(O)CCC(=O)O`, the Potency entry in test [1] and in test [2] was “inactive” in each case.

For the compound `C1COC(NC(C2CC2)C2CC2)=N1`, in test [1], the Potency result is “inactive”. The activity change, negative = inhibition in test [2] turned out to be 1.02%.

Take `C[C@H]1O[C@@H](n2cc(F)c(=O)[nH]c2=O)[C@H](O)[C@@H]1O`: in test [1], the Potency entry was “inactive”. The activity change, negative = inhibition in test [2] was -10.7% and -12.7%.

In the case of `Cc1oc(=O)oc1COC(=O)[C@@H]1N2C(=O)[C@@H](NC(=O)[C@H](N)c3ccccc3)[C@H]2SC1(C)C`, the Potency result in test [1] and in test [2] was “inactive” in each case.

As to `O=C(O)c1ccccc1Nc1cccc(C(F)(F)F)c1`, the Potency result in test [1] and in test [2] was “inactive” each time.

`O=C(CCOCCOCCOCCOCCC(=O)Nc1c(I)cc(I)c(C(=O)O)c1I)Nc1c(I)cc(I)c(C(=O)O)c1I`: the Potency result in test [1] and in test [2] was “inactive” in each case.

For `CCCCC(O)/C=C(C)/C=C/C=C/C(=O)N1CCCC1=O` (stereo not drawn), the Potency entry in test [1] was “inactive”. The activity change, negative = inhibition in test [2] is -3.29%.

For the compound `COc1cc(C(=O)NS(=O)(=O)c2ccccc2C)ccc1Cc1cn(C)c2ccc(NC(=O)OC3CCCC3)cc12`, the Potency entry in test [1] and in test [2] was “inactive” in each case.

As to `Cc1cc(C)nc(NS(=O)(=O)c2ccc(N)cc2)n1`, the Potency entry in test [1] and in test [2] was “inactive” in each case.

For `CC(=O)N=c1sc(S(N)(=O)=O)nn1C`, the Potency entry in test [1] is “inactive”. Moreover, the activity change, negative = inhibition in test [2] is -31.8%.

Take `C[N+](C)(C)CCOC(N)=O`: the Potency result in test [1] and in test [2] was “inactive” throughout.

Take `CS(=O)(=O)c1ccc([C@@H](O)[C@@H](CF)NC(=O)C(Cl)Cl)cc1`: the Potency entry in test [1] is “inactive”. In test [2], the activity change, negative = inhibition was -26.1%.

As for `CCOc1ccc(NS(=O)(=O)c2ccc(N)cc2)nn1`, the Potency result in test [1] is “inactive”. Moreover, in test [2], the activity change, negative = inhibition is -12.4%.

Turning to `CO[C@@]1(NC(=O)C2SC(=C(C(N)=O)C(=O)O)S2)C(=O)N2C(C(=O)O)=C(CSc3nnnn3C)CS[C@@H]21` (stereo partly drawn), the Potency entry in test [1] was “inactive”. Moreover, the activity change, negative = inhibition in test [2] was 4.49%.
